This passage reports residual activity results from ChEMBL document CHEMBL2218924, “A broad activity screen in support of a chemogenomic map for kinase signalling research and drug discovery” (Biochem J, 2013).

The target in experiment [1] is T1, Ephrin type-A receptor 3 (Homo sapiens) (UniProt P29320).
T1 sequence (whole entry): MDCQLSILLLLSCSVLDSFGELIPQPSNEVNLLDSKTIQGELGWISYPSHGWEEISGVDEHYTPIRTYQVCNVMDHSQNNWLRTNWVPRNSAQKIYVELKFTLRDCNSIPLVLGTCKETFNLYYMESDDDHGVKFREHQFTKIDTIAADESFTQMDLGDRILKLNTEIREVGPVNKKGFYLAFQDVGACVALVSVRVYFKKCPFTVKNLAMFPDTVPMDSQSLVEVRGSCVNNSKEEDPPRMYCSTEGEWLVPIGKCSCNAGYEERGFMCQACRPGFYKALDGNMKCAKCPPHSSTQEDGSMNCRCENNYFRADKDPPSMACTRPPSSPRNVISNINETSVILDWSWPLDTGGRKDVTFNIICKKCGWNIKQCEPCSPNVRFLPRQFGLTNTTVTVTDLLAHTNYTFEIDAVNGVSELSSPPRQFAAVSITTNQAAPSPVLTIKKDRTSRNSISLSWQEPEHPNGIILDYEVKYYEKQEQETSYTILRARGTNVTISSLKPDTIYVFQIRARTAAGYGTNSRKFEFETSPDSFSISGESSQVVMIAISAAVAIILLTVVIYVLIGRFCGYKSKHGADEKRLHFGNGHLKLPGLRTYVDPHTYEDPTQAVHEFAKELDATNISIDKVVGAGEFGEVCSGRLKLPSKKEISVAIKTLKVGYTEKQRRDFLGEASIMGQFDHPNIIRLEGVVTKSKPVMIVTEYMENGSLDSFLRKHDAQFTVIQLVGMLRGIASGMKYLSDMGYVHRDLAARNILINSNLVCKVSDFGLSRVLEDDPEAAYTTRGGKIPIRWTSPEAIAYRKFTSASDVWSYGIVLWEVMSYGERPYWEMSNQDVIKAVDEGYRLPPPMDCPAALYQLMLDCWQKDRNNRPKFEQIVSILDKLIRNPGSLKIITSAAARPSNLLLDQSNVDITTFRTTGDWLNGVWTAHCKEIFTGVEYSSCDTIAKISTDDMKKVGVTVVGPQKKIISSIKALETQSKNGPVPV
Particulars: at 10 µM.

In experiment [2] the target is Ephrin type-A receptor 7 (Homo sapiens) (UniProt Q15375). Particulars: at 10 µM.
Experiment [3] deals with T2, Dual specificity tyrosine-phosphorylation-regulated kinase 2 (Homo sapiens) (UniProt Q92630).
T2 sequence (whole entry): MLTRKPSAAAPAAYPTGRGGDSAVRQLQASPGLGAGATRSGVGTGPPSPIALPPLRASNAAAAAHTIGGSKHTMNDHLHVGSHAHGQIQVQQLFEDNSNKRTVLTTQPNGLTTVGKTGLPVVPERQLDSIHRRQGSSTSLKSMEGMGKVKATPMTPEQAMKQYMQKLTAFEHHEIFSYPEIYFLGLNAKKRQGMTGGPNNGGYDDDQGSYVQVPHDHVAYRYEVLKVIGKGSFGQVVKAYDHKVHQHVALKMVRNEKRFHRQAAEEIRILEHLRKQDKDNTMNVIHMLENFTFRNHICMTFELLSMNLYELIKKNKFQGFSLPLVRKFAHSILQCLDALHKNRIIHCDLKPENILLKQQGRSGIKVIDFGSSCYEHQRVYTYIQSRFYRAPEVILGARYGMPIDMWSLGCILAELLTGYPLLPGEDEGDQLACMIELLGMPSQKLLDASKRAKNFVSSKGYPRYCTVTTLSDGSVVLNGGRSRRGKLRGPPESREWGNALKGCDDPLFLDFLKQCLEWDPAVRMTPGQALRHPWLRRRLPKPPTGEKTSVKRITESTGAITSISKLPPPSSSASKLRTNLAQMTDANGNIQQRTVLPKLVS
The settings on record: at 1 µM.

Experiment [4] concerns the target T2, Dual specificity tyrosine-phosphorylation-regulated kinase 2 (Homo sapiens). Particulars: at 10 µM.
The target of experiment [5] is T3, Serine/threonine-protein kinase 17A (Homo sapiens) (UniProt Q9UEE5).
T3 sequence (whole entry): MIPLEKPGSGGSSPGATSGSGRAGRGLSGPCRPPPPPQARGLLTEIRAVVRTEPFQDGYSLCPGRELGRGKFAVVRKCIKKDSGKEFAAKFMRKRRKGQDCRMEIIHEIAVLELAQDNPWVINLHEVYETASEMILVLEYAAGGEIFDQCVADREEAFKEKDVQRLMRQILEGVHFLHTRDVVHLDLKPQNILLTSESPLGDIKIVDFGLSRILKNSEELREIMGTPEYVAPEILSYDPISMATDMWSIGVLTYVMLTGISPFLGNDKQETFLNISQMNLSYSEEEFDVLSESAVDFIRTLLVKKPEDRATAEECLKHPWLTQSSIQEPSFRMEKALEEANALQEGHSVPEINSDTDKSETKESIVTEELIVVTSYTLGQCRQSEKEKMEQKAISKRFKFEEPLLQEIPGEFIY
Particulars: at 10 µM.

In experiment [6] the target is T4, Ephrin type-A receptor 1 (Homo sapiens) (UniProt P21709).
T4 sequence (whole entry): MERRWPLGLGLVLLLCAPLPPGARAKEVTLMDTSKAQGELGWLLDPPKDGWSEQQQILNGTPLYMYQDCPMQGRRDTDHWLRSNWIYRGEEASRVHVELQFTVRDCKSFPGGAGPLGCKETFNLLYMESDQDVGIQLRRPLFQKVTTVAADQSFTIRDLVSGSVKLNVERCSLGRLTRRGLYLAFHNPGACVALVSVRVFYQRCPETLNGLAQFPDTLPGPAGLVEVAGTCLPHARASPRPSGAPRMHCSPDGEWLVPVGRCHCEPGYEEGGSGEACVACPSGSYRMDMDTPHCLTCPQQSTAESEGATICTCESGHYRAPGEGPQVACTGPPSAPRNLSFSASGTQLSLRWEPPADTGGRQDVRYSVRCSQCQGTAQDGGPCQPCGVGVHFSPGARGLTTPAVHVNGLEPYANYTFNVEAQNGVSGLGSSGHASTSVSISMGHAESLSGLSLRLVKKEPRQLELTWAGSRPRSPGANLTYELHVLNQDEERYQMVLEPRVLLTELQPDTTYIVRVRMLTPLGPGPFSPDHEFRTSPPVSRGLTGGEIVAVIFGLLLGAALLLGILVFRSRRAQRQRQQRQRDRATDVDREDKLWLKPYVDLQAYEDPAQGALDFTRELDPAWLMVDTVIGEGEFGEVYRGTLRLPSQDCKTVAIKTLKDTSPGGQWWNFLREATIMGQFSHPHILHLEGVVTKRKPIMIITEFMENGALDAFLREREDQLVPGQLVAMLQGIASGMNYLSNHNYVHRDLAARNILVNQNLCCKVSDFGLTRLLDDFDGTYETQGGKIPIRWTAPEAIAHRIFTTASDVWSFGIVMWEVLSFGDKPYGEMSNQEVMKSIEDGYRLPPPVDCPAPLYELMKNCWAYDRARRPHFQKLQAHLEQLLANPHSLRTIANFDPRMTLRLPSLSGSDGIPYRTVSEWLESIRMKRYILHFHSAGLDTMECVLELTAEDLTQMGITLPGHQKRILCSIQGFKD
Particulars: at 1 µM.

In experiment [7] the target is T4, Ephrin type-A receptor 1 (Homo sapiens). The settings on record: at 10 µM.
The target in experiment [8] is Ephrin type-A receptor 2 (Homo sapiens) (UniProt P29317). Particulars: at 1 µM.
The target is the same in experiment [9]. The settings on record: at 10 µM.
In experiment [10] the target is Ephrin type-A receptor 5 (Homo sapiens) (UniProt P54756). The settings on record: at 1 µM.
For experiment [11] the target is unchanged. The settings on record: at 10 µM.
The target of experiment [12] is T1, Ephrin type-A receptor 3 (Homo sapiens). The settings on record: at 1 µM.
For experiment [13], the target named is Ephrin type-A receptor 4 (Homo sapiens) (UniProt P54764). The settings on record: at 1 µM.
For experiment [14] the target is unchanged. The settings on record: at 10 µM.
In experiment [15] the target is Ephrin type-A receptor 7 (Homo sapiens) (UniProt Q15375). The settings on record: at 1 µM.
The target in experiment [16] is T5, Ephrin type-A receptor 8 (Homo sapiens) (UniProt P29322).
T5 sequence (whole entry): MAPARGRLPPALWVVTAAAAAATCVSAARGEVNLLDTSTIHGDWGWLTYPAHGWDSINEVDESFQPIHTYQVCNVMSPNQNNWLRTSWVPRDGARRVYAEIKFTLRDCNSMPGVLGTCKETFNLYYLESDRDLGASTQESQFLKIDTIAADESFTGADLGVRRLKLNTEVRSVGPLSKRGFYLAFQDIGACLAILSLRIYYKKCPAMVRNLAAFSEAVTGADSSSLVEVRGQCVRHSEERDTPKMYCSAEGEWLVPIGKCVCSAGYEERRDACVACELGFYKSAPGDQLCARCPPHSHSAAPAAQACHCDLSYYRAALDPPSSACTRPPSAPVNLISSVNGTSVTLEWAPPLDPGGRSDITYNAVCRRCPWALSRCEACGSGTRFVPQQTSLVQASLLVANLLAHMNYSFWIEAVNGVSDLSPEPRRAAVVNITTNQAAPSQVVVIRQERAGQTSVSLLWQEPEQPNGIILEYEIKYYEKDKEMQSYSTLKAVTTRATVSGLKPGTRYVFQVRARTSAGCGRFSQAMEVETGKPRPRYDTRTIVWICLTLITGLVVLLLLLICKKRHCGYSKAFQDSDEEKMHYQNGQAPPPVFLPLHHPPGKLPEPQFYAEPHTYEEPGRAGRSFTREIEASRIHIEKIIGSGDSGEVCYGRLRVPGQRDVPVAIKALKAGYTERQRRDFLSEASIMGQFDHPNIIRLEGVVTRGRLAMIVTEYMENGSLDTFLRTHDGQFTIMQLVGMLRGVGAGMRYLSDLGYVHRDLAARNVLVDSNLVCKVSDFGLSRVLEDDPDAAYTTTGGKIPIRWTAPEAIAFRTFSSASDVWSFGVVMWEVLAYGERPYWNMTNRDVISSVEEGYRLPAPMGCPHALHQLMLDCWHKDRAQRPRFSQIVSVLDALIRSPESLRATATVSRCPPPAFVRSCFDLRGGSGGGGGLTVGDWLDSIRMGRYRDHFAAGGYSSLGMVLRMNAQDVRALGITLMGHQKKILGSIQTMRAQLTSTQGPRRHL
Particulars: at 1 µM.

Experiment [17] addresses T5, Ephrin type-A receptor 8 (Homo sapiens). The settings on record: at 10 µM.
Experiment [18] concerns the target T6, Ephrin type-B receptor 1 (Homo sapiens) (UniProt P54762).
T6 sequence (whole entry): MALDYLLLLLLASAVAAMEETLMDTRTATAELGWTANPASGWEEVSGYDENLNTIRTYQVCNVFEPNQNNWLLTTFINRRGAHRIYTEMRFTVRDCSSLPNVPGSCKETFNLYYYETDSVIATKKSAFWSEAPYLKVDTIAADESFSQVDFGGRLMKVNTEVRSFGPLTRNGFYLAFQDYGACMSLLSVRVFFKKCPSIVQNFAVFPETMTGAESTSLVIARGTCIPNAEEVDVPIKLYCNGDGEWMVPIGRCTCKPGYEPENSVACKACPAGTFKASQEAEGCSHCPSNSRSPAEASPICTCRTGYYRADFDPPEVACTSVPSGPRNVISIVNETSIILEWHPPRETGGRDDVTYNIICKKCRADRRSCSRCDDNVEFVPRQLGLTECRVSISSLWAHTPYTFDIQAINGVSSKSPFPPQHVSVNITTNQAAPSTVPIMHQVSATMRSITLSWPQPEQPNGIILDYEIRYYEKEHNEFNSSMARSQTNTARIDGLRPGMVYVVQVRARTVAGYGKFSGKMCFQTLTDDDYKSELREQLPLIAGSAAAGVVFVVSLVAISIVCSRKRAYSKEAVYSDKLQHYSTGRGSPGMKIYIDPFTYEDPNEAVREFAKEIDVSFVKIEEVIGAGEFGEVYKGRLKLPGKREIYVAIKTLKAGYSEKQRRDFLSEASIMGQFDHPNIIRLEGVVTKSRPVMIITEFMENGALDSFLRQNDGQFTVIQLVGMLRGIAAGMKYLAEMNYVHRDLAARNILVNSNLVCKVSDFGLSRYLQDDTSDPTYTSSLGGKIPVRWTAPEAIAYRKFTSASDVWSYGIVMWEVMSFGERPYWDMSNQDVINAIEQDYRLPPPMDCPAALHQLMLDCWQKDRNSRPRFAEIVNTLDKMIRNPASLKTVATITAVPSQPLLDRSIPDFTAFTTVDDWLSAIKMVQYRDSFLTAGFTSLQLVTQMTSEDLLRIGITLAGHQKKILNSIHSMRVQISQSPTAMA
The settings on record: at 1 µM.

Chain of Ephrin type-A receptor 5 (Homo sapiens) (P54756 whole entry): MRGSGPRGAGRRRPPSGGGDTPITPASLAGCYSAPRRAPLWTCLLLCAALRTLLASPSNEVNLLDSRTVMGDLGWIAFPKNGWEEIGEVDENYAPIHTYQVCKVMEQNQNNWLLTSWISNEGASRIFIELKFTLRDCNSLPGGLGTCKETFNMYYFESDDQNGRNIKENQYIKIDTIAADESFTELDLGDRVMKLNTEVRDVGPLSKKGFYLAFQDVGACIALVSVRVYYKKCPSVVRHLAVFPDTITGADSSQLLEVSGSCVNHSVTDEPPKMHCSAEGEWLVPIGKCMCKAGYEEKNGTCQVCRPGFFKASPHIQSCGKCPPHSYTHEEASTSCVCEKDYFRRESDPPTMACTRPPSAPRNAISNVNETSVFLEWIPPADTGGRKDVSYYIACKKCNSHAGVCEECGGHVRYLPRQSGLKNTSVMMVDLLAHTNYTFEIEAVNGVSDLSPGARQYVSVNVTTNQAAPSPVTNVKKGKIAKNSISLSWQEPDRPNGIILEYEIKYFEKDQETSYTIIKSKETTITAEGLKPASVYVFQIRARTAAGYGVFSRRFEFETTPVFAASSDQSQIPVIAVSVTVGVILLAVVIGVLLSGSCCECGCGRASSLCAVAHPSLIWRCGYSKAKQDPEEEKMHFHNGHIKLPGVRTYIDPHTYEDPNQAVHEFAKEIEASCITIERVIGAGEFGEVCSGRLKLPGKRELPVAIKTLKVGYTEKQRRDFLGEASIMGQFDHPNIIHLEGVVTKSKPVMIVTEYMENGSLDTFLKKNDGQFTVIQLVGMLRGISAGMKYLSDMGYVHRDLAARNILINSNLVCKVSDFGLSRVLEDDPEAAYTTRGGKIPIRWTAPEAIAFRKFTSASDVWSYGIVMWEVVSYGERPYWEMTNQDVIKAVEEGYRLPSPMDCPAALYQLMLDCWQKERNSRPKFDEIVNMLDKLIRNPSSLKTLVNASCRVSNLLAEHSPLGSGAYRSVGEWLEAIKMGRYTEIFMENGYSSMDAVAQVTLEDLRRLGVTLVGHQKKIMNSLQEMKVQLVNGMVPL
Chain of Ephrin type-A receptor 2 (Homo sapiens) (P29317 whole entry): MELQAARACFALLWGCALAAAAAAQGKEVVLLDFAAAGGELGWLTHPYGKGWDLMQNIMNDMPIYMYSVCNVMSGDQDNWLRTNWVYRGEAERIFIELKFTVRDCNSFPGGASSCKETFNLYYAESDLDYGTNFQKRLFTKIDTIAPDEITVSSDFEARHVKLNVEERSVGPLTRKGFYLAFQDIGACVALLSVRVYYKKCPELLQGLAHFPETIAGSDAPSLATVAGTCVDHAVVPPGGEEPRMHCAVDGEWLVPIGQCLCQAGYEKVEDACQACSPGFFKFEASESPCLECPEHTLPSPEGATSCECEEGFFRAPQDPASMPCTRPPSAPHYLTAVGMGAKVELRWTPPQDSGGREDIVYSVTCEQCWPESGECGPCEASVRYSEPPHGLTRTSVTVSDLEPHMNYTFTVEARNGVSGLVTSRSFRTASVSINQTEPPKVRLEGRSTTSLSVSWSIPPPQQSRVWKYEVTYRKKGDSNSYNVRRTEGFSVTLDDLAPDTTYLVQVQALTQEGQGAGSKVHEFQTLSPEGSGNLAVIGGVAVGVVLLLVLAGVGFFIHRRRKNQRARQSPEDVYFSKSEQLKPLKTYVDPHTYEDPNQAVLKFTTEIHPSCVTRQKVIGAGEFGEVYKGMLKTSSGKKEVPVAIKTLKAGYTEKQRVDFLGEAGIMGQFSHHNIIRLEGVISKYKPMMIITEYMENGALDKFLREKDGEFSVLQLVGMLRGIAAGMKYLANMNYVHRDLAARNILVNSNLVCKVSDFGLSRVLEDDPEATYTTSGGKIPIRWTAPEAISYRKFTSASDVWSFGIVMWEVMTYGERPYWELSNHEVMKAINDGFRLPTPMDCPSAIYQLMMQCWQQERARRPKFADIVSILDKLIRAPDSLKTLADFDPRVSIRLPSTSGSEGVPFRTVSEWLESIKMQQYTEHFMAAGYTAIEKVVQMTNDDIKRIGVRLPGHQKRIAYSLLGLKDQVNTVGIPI
Chain of Ephrin type-A receptor 4 (Homo sapiens) (P54764 whole entry): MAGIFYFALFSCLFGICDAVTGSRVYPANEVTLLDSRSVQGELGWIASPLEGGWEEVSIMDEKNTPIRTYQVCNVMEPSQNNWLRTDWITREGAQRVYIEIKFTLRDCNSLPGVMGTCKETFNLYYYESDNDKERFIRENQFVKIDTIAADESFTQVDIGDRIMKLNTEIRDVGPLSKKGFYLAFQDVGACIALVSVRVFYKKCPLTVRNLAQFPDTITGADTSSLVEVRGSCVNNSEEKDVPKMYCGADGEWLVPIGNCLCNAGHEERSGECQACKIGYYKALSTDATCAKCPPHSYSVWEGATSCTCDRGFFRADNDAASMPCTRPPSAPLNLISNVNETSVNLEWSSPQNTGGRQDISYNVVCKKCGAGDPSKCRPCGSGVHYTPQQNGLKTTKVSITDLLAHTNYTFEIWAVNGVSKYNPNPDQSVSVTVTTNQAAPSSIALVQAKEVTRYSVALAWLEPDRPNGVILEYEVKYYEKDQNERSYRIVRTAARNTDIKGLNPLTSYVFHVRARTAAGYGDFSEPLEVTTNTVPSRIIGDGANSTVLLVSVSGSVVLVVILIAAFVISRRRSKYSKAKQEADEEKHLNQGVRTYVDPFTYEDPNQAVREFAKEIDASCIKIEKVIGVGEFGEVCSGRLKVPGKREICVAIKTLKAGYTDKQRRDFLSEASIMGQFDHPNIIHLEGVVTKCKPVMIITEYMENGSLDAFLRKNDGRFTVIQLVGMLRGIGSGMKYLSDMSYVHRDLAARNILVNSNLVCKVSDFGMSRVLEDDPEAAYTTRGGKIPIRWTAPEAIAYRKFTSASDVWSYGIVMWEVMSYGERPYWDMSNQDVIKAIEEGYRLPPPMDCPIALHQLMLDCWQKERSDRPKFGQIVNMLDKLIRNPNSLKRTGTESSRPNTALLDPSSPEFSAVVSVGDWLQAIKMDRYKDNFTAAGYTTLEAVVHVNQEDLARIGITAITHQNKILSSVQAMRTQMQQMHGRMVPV
Chain of Ephrin type-A receptor 7 (Homo sapiens) (Q15375 28-998 limits assumed): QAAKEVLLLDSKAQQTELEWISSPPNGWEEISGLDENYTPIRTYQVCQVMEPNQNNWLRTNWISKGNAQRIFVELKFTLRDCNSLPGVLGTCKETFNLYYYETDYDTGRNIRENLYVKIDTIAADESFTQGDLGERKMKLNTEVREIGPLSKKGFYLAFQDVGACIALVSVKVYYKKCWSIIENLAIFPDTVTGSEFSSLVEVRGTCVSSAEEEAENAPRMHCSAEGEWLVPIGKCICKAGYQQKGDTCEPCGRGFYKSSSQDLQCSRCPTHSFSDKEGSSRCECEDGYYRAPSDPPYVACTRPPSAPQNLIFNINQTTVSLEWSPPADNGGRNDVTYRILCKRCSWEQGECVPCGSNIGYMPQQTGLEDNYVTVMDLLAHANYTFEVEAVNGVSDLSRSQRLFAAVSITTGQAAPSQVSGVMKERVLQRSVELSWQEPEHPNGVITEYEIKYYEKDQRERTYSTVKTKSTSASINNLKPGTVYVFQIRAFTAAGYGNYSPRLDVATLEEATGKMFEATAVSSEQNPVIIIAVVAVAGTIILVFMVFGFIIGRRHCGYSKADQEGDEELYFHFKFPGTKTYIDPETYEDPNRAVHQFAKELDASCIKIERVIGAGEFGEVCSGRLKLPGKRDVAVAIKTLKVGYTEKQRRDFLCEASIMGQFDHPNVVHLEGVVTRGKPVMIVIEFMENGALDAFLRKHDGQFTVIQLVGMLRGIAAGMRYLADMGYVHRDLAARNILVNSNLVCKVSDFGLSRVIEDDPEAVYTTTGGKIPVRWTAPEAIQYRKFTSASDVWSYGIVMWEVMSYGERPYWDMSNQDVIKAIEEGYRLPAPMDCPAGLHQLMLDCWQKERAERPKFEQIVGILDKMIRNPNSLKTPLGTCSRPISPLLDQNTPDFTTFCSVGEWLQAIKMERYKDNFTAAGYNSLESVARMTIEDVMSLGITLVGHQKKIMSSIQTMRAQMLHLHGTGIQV

Regarding `O=c1cc(N2CCOCC2)oc2c(-c3ccccc3)cccc12`, the residual activity was 77% in [1] and 79% in experiment [2].
As to `CCN1/C(=C/C(C)=O)Sc2ccc(OC)cc21`, the residual activity was 5% in [3] and -5% in [4].
In the case of `NCCNc1ncc(C(N)=O)c(Nc2cccc(C(F)(F)F)c2)n1`, the residual activity is 60% in experiment [5]; 81% in experiment [6]; 45% in experiment [7]; 103% in [8]; 76% in experiment [9]; 102% in experiment [10]. Moreover, the residual activity in experiment [11] turned out to be 74%; in experiment [2] it was 72%.
For the compound `COc1cc2nccc(Oc3ccc(NC(=O)Nc4cc(C)on4)c(Cl)c3)c2cc1OC`, the residual activity in [6] was 10%; in experiment [7] it was 6%; in experiment [8], -3%; in experiment [9], -3%; in experiment [12] it was 1%; in experiment [1] it was 0%. Further, the residual activity in experiment [13] is 26%; in [14] it was 3%; in experiment [10], 2%; in [11], 7%; in experiment [15], 6%; in [2] it was 1%. Moreover, the residual activity in [16], in experiment [17] and in experiment [18] was 1% each time.
Consider `CCCCc1c(-c2ccc(OC)cc2)[nH]c2nccnc12`, for which the residual activity in experiment [5] amounted to 80%; in experiment [6], 29%; in experiment [7], 3%; in [8], 87%; in [9] it was 82%; in experiment [12] it was 74%. For the same compound, the residual activity was determined as 49% in [1]; 108% in [13]; 105% in [14]; 100% in experiment [10]; 83% in [11]; 77% in experiment [15]. Besides, the residual activity in experiment [2] amounted to 73%; in experiment [18], 61%.

What is called residual activity is the signal under treatment as a percentage of the control signal.
